The structures appear in SMILES notation. Values joined by “and” are separate entries in the source; they are usually repeats but may differ in a detail not shown here. Equal entries are not always repeated. Inconclusive results are not listed. Where a structure was tested more than once in an assay, its records may differ in their call. Active and inactive are the calls of the source. The calls were made as follows: active = hit-call score of the fitted dose curve at least 0.9, where 1 is the maximum; inconclusive = response in the unintended direction; inactive = score below 0.9.

Here are results for 38 compounds from PubChem BioAssay (EPA / NIEHS).

The target of the test is Peroxisome proliferator-activated receptor gamma (Homo sapiens) (UniProt P37231). Put plainly: ATG_PPARg_TRANS: Attagene TRANS-FACTORIAL HepG2 Assay for human Peroxisome Proliferator-activated Receptor-gamma (PPARg) (AID 2283007). Here is the method: ATG_TRANS is a cell-based, multiplexed-readout assay that uses HepG2, a human liver cell line, with measurements taken at 24 hours after chemical dosing in a 24-well plate.ATG_PPARg_TRANS is one of 30 assay component(s) measured or calculated from the ATG_TRANS assay. It is designed to make measurements of mRNA induction, a form of inducible reporter, as detected with fluorescence intensity signals by Reverse transcription polymerase chain reaction (RT-PCR) and Capillary electrophoresis technology.Data from the assay component ATG_PPARg_TRANS was analyzed into 1 assay endpoint. This assay endpoint, ATG_PPARg_TRANS, was analyzed in the positive analysis fitting direction relative to DMSO as the negative control and baseline of activity. Using a type of inducible reporter, measures of mRNA for gain-of-signal activity can be used to understand the reporter gene at the transcription factor-level as they relate to the gene PPARG. Furthermore, this assay endpoint can be referred to as a primary readout, because this assay has produced multiple assay endpoints where this one serves a reporter gene function. To generalize the intended target to other relatable targets, this assay endpoint is annotated to the nuclear receptor intended target family, where the subfamily is non-steroidal.
Peroxisome proliferator-activated receptor gamma (Homo sapiens), sequence (P37231 whole entry, looked up): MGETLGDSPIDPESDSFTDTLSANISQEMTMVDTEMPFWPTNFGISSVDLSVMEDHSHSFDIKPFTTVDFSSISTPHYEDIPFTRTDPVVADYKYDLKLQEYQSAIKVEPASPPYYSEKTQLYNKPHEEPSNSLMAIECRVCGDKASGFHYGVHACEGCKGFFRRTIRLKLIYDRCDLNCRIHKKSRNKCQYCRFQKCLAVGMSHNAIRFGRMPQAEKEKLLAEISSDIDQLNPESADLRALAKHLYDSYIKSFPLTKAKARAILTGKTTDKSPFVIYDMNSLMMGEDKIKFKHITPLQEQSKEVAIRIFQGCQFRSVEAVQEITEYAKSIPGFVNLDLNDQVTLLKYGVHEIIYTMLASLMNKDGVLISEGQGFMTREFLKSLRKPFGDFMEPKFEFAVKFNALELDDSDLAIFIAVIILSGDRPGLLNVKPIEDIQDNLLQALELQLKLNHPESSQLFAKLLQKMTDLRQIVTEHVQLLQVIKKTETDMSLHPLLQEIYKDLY
Human liver HepG2 cells are transiently transfected with multiple reporter transcription units (MRTUs) in 6-well plates using FuGene 6 reagent (Roche; 3 ml FuGene/1 mg DNA). The MRTU constructs are regulated by a cis-regulating element (promoter). […] A major difference between the CIS and TRANS system is that in CIS activities of endogenous TFs are measured, whereas the TRANS assay evaluates changes in activities of exogenous, chimeric NR-Gal4 proteins. […] At the end of 24 hour incubation, total RNA was isolated using TriZol reagent (Invitrogen). The isolated RNA is then reverse-transcribed using oligo(dT) primer and Mo-MLV reverse transcriptase (Invitrogen) with DNAse I (Ambion) treatment for 30 min. The one-tenth of the produced cDNA was amplified by PCR using Taq DNA polymerase (Invitrogen) and two reporter sequence-specific primers. The PCR products were fluorescently labeled by primer extension with 6-arboxyfluorescein (6-FAM) 5'-labeled reporter sequence-specific primer (2 min at 95 C, 20 s at 68 C and 10 min at 72 C) and these products were digested with 5U of HpaI (New England Biolabs) for 2h at 37 C. The fragments were purified using Qiaquick PCR columns (Qiagen), analyzed on an ABI 3130xL genetic analyzer (Applied Biosystems) with peak positions identified by using a set of X-rhodamine (ROX)-labeled MapMarker1000 molecular weight standards (BioVentures). The raw capillary electrophoresis data was processed using Attagraph software (Attagene).
In the case of `c1nc[nH]n1`, the result was inactive.

Usually AC50 stands for the concentration at which the activity in the assay is half-maximal. `O=C(O)C(F)(OC(F)(F)C(F)(F)C(F)(F)F)C(F)(F)F` (stereo not given): the call was inactive and the half-maximal activity concentration (AC50) was 102 µM (active).

Turning to `CCCCCCCc1ccc(O)cc1`, the AC50 was 24.3 µM (active) and the result was inactive.

In the case of `NC(=O)C(F)(F)C(F)(F)F`, the compound was classed as inactive.

For `CNC(=O)Oc1ccc(N(C)C)c(C)c1`, the compound was classed as inactive.

Consider `CCOP(=S)(S)OCC`, for which the outcome was inactive.

With `O=S(=O)(F)C(F)(F)C(F)(F)C(F)(F)C(F)(F)C(F)(F)C(F)(F)C(F)(F)C(F)(F)F`, the outcome was inactive.

Turning to `CCOc1ccc(C(C)(C)COCc2cccc(Oc3ccccc3)c2)cc1`, the compound was classed as inactive.

As for `O=c1ssc(Cl)c1Cl`, the concentration at half-maximal activity (AC50) was 33.4 µM (active).

On to `O=NN1CCCC1`, for which the call was inactive.

With `C=CC(=O)OCC(CC)(COC(=O)C=C)COC(=O)C=C`, the concentration at half-maximal activity (AC50) is 24.3 µM (active).

Consider `c1ccc(OP(Oc2ccccc2)Oc2ccccc2)cc1`, for which the compound was called inactive.

`Cc1c([N+](=O)[O-])cc2c(c1[N+](=O)[O-])C(C)(C)CC2(C)C`: the compound was called inactive.

Turning to `CC(C)CBr`, the call was inactive.

As to `O=C(O)C(F)(F)OC(F)(F)C(F)(F)OC(F)(F)F`, the AC50 was 122 µM (active) and 84.6 µM (active).

As to `CC(O)C(F)(F)C(F)(F)F` (stereo not given), the compound was called inactive.

For `CCCCN(CCCC)SN(C)C(=O)Oc1cccc2c1OC(C)(C)C2`, the concentration at half-maximal activity (AC50) was 12.3 µM (active).

For the compound `Nc1ccc(Cl)cc1`, the result was inactive.

As for `Oc1ccc(I)cc1`, the outcome was inactive.

`CCCCN(CC)C(=O)SCCC`: the compound was classed as inactive.

With `CCOC(=O)c1ccccc1N`, the compound was classed as inactive.

Take `CC(=O)CCc1ccc2c(c1)OCO2`: the compound was called inactive.

On to `CCC(C)(C)c1ccc(O)cc1`, for which the outcome was inactive.

On to `CCN(CC)C1CCCCC1`, for which the outcome was inactive.

With `CCCCc1ccc(O)cc1`, the concentration at half-maximal activity (AC50) was 57.1 µM (active).

On to `CC(Cc1ccc(OCC(=O)O)cc1)NCC(O)c1csc(C(F)(F)F)n1` (stereo not given), for which the call was inactive.

Consider `O=[N+]([O-])c1ccc(Cl)c(Cl)c1`, for which the AC50 is 16 µM (active).

As for `OCC(F)(F)OC(F)(F)C(F)(F)OC(F)(F)C(F)(F)OC(F)(F)CO`, the outcome was inactive.

With `O=P1(N(CCCl)CCCl)NCCCO1` (stereo not given), the compound was called inactive.

On to `N#Cc1cc([N+](=O)[O-])ccc1N`, for which the compound was called inactive.

`OCC(F)(F)OC(F)(F)C(F)(F)OC(F)(F)CO`: the outcome was inactive.

Regarding `Cc1ccc(C(=O)Cl)cc1`, the call was inactive.

For `Nc1ccc(Sc2ccc(N)cc2)cc1`, the AC50 is 57.1 µM (active).

Regarding `CC(C)(C)c1ccccc1OP(=O)(Oc1ccccc1)Oc1ccccc1`, the half-maximal activity concentration (AC50) is 3.63 µM (active).

As to `Nc1ccc([N+](=O)[O-])cc1Cl`, the compound was classed as inactive.

Turning to `ClC1=C(Cl)C2(Cl)C3C(Cl)C(Cl)CC3C1(Cl)C2(Cl)Cl` (stereo not given), the half-maximal activity concentration (AC50) is 35.3 µM (active).

For the compound `O=S(=O)(c1ccc(O)cc1)c1ccc(O)cc1`, the AC50 is 22.4 µM (active).

As for `O=[N+]([O-])c1cc(Cl)ccc1Cl`, the AC50 is 16.1 µM (active).
